# Source: PubChem BioAssay (The Scripps Research Institute Molecular Screening Center)
# This is a sample that favours compounds with a hit; in the whole collection about 4.1% have one here.
# DAX1 inh-1: DAX1 (NR0B1) inhibitors on StAR promoter, primary screen, cell-based, luminescence, SF-1 (NR5A1), full-length DAX-1. AID 652010, 2013. 370,000 tested, 1.1% active. inhibition, % at 6.8 µM. HEK293T StAR-luciferase reporter, SF-1/DAX-1 repression relief;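 active = inhibition above the mean over all tested compounds plus 3 SD, cut at about 3.6% in these data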;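 note: 0% = DAX-1 cells with DMSO and 100% = cells lacking DAX-1 with DMSO; higher inhibition means more luminescence from relief of DAX-1 repression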
# ssDAF12 agonist: S. stercoralis DAF-12 nuclear receptor activators, primary screen, cell-based, luminescence, HEK293, GRIP1 co-expression, lit1-tk-luc. Nuclear hormone receptor DAF-12 (Strongyloides stercoralis). HEK293 ssDAF-12/GRIP1 lit1-tk-luc reporter; % of 3 µM dafachronic acid response. activation, % at 6.8 µM. 370,000 tested, 1% active. AID 652126, 2013;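 active = activation above the mean over all tested compounds plus 3 SD, cut at about 0.9% in these data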;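 note: 0% = DMSO-only wells and 100% = 3 µM delta7-dafachronic acid wells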
# hgDAF-12 ag: H. glycines DAF-12 receptor agonists, primary screen, cell-based, luminescence, HEK293, GAL4 fusion, UAS-luciferase | Nuclear hormone receptor DAF-12 (Heterodera glycines), GAL4 fusion | HEK293 GAL4-hgDAF12 UAS-luciferase reporter, agonist luminescence; normalized to butyrate control | activation, % at 6.8 µM | 370,000 tested, 1.8% active;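 active = activation above a cutoff set at the mean of all screened compounds plus 3 SD, cut at about 10% in these data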;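 note: 0% = DMSO wells and 100% = sodium butyrate wells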
# hcDAF12 agonist: H. contortus DAF-12 nuclear receptor activators, primary screen, cell-based, luminescence, HEK293, lit1-tk-luc reporter; HEK293 hcDAF-12 lit1-tk-luc reporter; 0% DMSO, 100% Δ7-dafachronic acid; activation, % at 6.8 µM; 370,000 tested, 1.4% active;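 active = activation above the mean of all tested compounds plus 3 SD, cut at about 5.5% in these data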;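 note: 100% = response to 3 µM Δ7-dafachronic acid high control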
# DAX1 inh-2: DAX1 (NR0B1) inhibitors, primary screen, cell-based, HEK293, Gal4-DAX1, luciferase luminescence; inhibition, % at 6.75 µM; HEK293 Gal4-DAX1 luciferase reporter; Nuclear receptor subfamily 0 group B member 1 (Homo sapiens), P51843; 340,000 tested, 0.99% active;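 active = inhibition above the mean over all tested compounds plus 3 SD, cut at about 4.2% in these data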;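 note: 0% = DAX1-transfected cells with DMSO and 100% = empty-vector control cells with DMSO; inhibition shows as a rise in luminescence from relieved DAX1 repression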
# Target sequence (P51843 207-470 limits assumed): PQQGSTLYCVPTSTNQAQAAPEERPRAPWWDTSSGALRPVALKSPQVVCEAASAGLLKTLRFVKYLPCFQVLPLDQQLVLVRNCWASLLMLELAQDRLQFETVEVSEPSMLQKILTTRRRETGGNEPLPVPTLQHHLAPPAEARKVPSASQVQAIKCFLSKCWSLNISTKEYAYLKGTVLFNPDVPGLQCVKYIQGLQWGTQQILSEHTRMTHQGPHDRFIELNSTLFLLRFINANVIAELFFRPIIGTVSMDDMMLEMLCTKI
# Active calls of the source: *; . = not tested or not shown.
SMILES,DAX1 inh-1,ssDAF12 agonist,hgDAF-12 ag,hcDAF12 agonist,DAX1 inh-2
CCCCOc1ccc(-c2nc(-c3cccnc3)no2)cc1,1,-1,6,0,1
O=C(CN1CCN(C(=O)c2ccco2)CC1)Nc1cccc([N+](=O)[O-])c1,0,-1,0,0,0
Cc1c(C(C)(C)C)s/c(=N/S(=O)(=O)c2ccccc2)n1C,0,0,-2,-2,-1
CNc1nc(OCC#N)nc(N2CCCCC2)n1,-1,-1,5,-1,-1
CC(C)Cc1nnc(NC(=O)CCC(=O)Nc2ccccc2)s1,3.6*,-1,6,0,0
COc1ccc2c(CC(=O)N3CCc4ccccc43)coc2c1,3,1,10,5.8*,1
COC(=O)[C@]12C[C@H](CC(=O)NCCc3ccccc3OC)C(=O)N(CCC3=CCCCC3)C1=C[C@H](C1CCCC1)O[C@@H]2C,-1,-1,7,0,.
COc1ccc2c(c1)CCCN2C(=O)C1CCCN(S(=O)(=O)c2ccc(Br)s2)C1 (stereo unspecified),-1,-2,-3,-3,.
COCCCNC(=O)COc1ccc(Br)cc1Cl,1,-1,11*,-1,1
CCOc1ccc(N2CC(C(=O)NCCc3c[nH]c4ccc(C)cc34)CC2=O)cc1 (stereo unspecified),0,-1,1,0,0
COc1ccc(C(=O)Nc2ccc(/C(C)=N/NC(=O)c3ccncc3)cc2)cc1,1,0,9,1,1
O=c1c2ccccc2oc2cc(-c3ccc4[nH]ccc4c3)ccc12,0,0,11*,3,-2
O=C1C=CC(c2ccccc2)(c2ccccc2)CC1,0,-1,-1,1,0
Cn1c(-c2ccccc2)cnc1SCC(=O)N1CCCc2ccccc21,-1,-2,-2,-2,0
COC(=O)[C@]12C[C@H](CC(=O)N3CCC(c4ccccc4)CC3)C(=O)N(Cc3ccccc3)C1=C[C@H](C(C)C)O[C@@H]2C1CC1,0,-1,1,0,.
Cc1cccc(NC(=O)Nc2cc(C)cc(C)n2)c1,1,0,13*,5,-1
O=c1[nH]c(/C=C/c2ccc(Br)cc2)nc2ccccc12,1,-1,6,1,3
O=c1oc2ccccc2cc1-c1nnc(NCc2ccco2)s1,3.9*,0,12*,5,2
COc1cc2c(c(OC)c1OC)-c1ccc(SC)c(=O)cc1C(NC(=O)c1ccccc1)CC2 (stereo unspecified),3.7*,0,-1,-2,-1
COc1cc2c(cc1NC(=O)CSc1nnc(-c3ccccc3F)n1-c1ccc(C)cc1)oc1ccccc12,1,-1,5,2,.
Cc1ccccc1C1c2[nH]c3ccccc3c2C[C@H]2C(=O)N(C3CC3)CC(=O)N12 (stereo partly specified),0,0,-1,6.4*,-1
Cc1ccsc1/C=C1\CCC(C2CCCC2)C1=O (stereo unspecified),1,0,9,1,5.6*
O=C(Nc1ccon1)c1ccc(Br)s1,-1,-1,2,0,0
COc1cc(C(=O)OCC(=O)Nc2cc(S(=O)(=O)N3CCOCC3)ccc2C)ccc1OCC(C)C,1,-1,2,-1,-1
COc1ccc(C(=O)/C=C/Nc2ccc(S(=O)(=O)Nc3onc(C)c3C)cc2)cc1,3.9*,1.2*,11*,4,1
SMILES,DAX1 inh-1,ssDAF12 agonist,hgDAF-12 ag,hcDAF12 agonist,DAX1 inh-2
Cc1ccc(C(=O)N/N=C/c2ccc3c(c2)OCO3)o1,1,1.0*,8,5.9*,2
O=c1[nH]c2ccc(NS(=O)(=O)c3ccc(Cl)cc3)cc2[nH]1,0,-2,1,2,5.0*
COc1cccc(Cn2nnc(C(=O)NCCc3ccc(Cl)cc3)c2N)c1,-1,-2,3,-1,5.5*
Cc1csc(NC(=O)c2ccc[nH]c2=O)n1,2,-1,11*,1,1
Cc1cccn2c(=O)c3cc(C(=O)N4CCCCC4)sc3nc12,1,1.5*,6,5,2
O=c1oc2ccc3ccccc3c2cc1-c1nnc(-c2cccs2)o1,2,1,11*,3,3
Cc1ccc(NCCC(=O)c2ccc(Cl)cc2)cc1C,-1,0,1,1,0
Cc1nn(-c2ccccc2)c(NC(=O)c2ccccc2)c1Br,-1,-1,-3,1,0
CCOc1ccc(C(=O)NCC(=O)OCc2nnc(-c3ccccc3)o2)cc1OCC,4.2*,-1,-2,0,1
COc1cccc(NC(=S)N(CCCN2CCCC2)Cc2cccn2Cc2ccc(Cl)cc2)c1,.,.,.,.,4.4*
CC(C)CCN(C)C1CCN(C(=O)Nc2ccc3c(c2)OCO3)CC1,0,-1,0,-4,.
O=C(c1cc(COc2ccc(F)cc2F)on1)N1CCSCC1,3,-1,12*,2,1
Cc1ccc(NC(=O)c2c(O)c3ccccc3n(C)c2=O)nc1,0,0,5,6.0*,1
CC(=O)n1cc(Nc2ccccc2C(=O)O)c2ccccc21,1,0.9*,2,2,0
CSc1nnc2c(n1)c(C)nn2-c1ccc(C)cc1,0,1.3*,4,5,2
COC(=O)[C@]12C[C@H](CC(=O)NCCCCc3ccccc3)C(=O)N(Cc3ccc(Cl)cc3Cl)C1=C[C@H](C1CCCC1)O[C@@H]2C,-1,0,0,-1,.
COc1cc([N+](=O)[O-])ccc1N1C(=O)C2C3C=CC(C4CC34)C2C1=O (stereo unspecified),0,-2,-2,0,0
O=C(Nc1nc(-c2cc(F)ccc2F)cs1)c1ccccn1,-1,-1,4,2,0
Cn1nc(C(=O)Nc2nc(-c3ccc(F)cc3)cs2)ccc1=O,-1,-2,-4,-3,-2
CC1(C)CC(C(=O)NCCC(c2ccccc2)c2ccco2)CCO1 (stereo unspecified),1,-1,1,-2,1
CCN1C(=S)SC(=O)C1=C1C=C(C)N(CCO)C(C)=C1,3.8*,0,12*,2,4
Cc1cc(C(=O)COC(=O)CC2Sc3ccccc3NC2=O)c(C)n1-c1cccc(C(F)(F)F)c1 (stereo unspecified),0,1.2*,2,4,0
C#CCNC(=O)C1=C[C@@H](C2CCCCC2)[C@H](CCCO)[C@@H](OCC)O1,0,-1,0,-2,5.3*
CNc1cccc(-c2cc(OC)ccc2OC)n1,-1,-1,0,-2,.
